The campaign covered roughly 63,000 compounds. About 1,100 (1.7%) were called active. Cut-off read from the data, not from the text of the source: active = cytotoxicity above about 50%; inactive = the rest. The full list was thinned out, with actives kept by preference. Entries with a potency or affinity are not part of this list.
Test: cytotoxicity in HPDE-C7 cells, cell-based, fluorescence, HTS (AID 430);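 note: cells exposed to compound for 48 hours before viability readout; 0% = vehicle and 100% = reference cytotoxic drug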
Conditions: HPDE-C7 pancreatic duct cells viability, at 10 µM, hits give high values

| Compound | cytotoxicity |
| --- | --- |
| CCOc1ccc2[nH]c(=O)c(CN(Cc3cccs3)C(CC)c3nnnn3C(C)(C)CC)cc2c1 (configuration not stated) | 59% (active) |
| CCOc1ccc(C2C=C(c3ccc(C)cc3)Nc3nnnn32)cc1 (configuration not stated) | -0.9% (inactive) |
| CSCSC1=C(C#N)C(c2ccccc2Cl)C(C(C)=O)=C(C)N1 (configuration not stated) | 21.5% (inactive) |
| O=C(OCC(=O)N1CCN(C(=O)c2ccco2)CC1)c1ccccc1C(=O)c1ccc(Cl)cc1 | -5% (inactive) |
| O=C(NC1=NCCS1)Nc1ccccc1 | 1.2% (inactive) |
| O=c1c2c3nc4ccccc4nc3n(/N=C/c3cccs3)c2ncn1-c1ccccc1 | -19.9% (inactive) |
| CCOc1ccccc1C1CC(=O)Nc2cc(OC)c(OC)c(OC)c21 (configuration not stated) | -16.2% (inactive) |
| CCc1ccc(-c2nc(CN3CCC(C(=O)N4CCN(c5ccccn5)CC4)CC3)c(C)o2)cc1 | 26.2% (inactive) |
| COc1cc(C2Nc3cccc4cccc(c34)N2)cc(OC)c1OC(C)=O | 72.1% (active) |
| Cc1ccccc1-c1noc(-c2ccc(O)cc2)n1 | 52.8% (active) |
| Nc1c(C(=O)NCC2CCCO2)c2nc3ccccc3nc2n1-c1ccccc1 (configuration not stated) | 11.1% (inactive) |
| COc1ccc(-n2c(Cc3cccn3C)nnc2SCC(=O)Nc2ccccc2F)cc1 | -11.2% (inactive) |
| COc1ccc(CCNC(=O)C2CCCN(S(=O)(=O)c3cccc4nonc34)C2)cc1OC (configuration not stated) | -21.9% (inactive) |
| CN(C)c1ccc(C2C=C(c3ccc(Cl)cc3OC(F)F)Nc3ncnn32)cc1 (configuration not stated) | 52.1% (active) |
| O=C(Nc1ccc(-c2noc(-c3cccs3)n2)cc1)c1cccnc1 | 53.2% (active) |
| CCN(CC)S(=O)(=O)c1ccc2[nH]cc(C(=O)NCCN3CCCCC3C)c(=O)c2c1 (configuration not stated) | 0% (inactive) |
| Cn1c(=O)c2cc(S(=O)(=O)NCCC(=O)N3CC=C(c4ccccc4)CC3)ccc2n(C)c1=O | -11.2% (inactive) |
| Cc1ccc2c(c1)c1c3n2CCN(C(=O)C2CC2)C3CCC1 (configuration not stated) | -6.9% (inactive) |
| O=C(NC1CCCCCCC1)c1c(O)c2ccccc2[nH]c1=O | -13.7% (inactive) |
| CCOC(=O)c1ccc(NC(=O)CN2CCc3ccccc3C2)cc1 | 57.6% (active) |
| Cc1cccc(NS(=O)(=O)c2cccs2)n1 | -0.9% (inactive) |
| O=C(c1ccccc1)c1coc2ccc(O)c(Cl)c12 | -4.8% (inactive) |
| CCOC(=O)c1ccc(NC(=O)CSc2nc3c(c(=O)n2CC)SC(C)C3)cc1 (configuration not stated) | 55.3% (active) |
| COc1cc2c(=O)n(Cc3ccco3)c(=O)n(CC(=O)c3ccc(Br)cc3)c2cc1OC | 86% (active) |
| COCCn1c(SCC(=O)Nc2cccc(C)c2)nnc1C(C)C | 1% (inactive) |
| Cn1c(Cn2nnc3ccccc32)nnc1SCC(=O)N1c2ccccc2Sc2ccccc21 | -9.1% (inactive) |

| Compound | cytotoxicity |
| --- | --- |
| Oc1ccccc1-c1cc(-c2ccccc2Cl)[nH]n1 | -4.7% (inactive) |
| Cc1c(C(=O)NCc2cccnc2)oc2ccc(S(=O)(=O)N3CC(C)CC(C)C3)cc12 (configuration not stated) | 43% (inactive) |
| Cc1nnc2sc(-c3cccc(NC(=O)c4ccc(-c5cccc(Cl)c5)o4)c3)nn12 | 0.6% (inactive) |
| Cc1nc2ccccn2c(=O)c1CCN1CCC(C(=O)c2ccc(F)cc2)CC1 | -14.3% (inactive) |
| Cc1cc(Nc2ccccc2)nc(-c2ccccc2O)n1 | -2.9% (inactive) |
| CCOC(=O)CSc1nc2ccccc2c(=O)n1CCCCCC(=O)NCc1ccco1 | -23.3% (inactive) |
| O=c1c2c3nc4ccccc4nc3n(/N=C/c3ccco3)c2ncn1CCC1=CCCCC1 | 23% (inactive) |
| CCN(CCNC(=O)c1cccc(N2CCCC2=O)c1)c1ccccc1 | -9.5% (inactive) |
| CCOC(=O)c1[nH]c(C)c(C(=O)Nc2cccc(Cl)c2C)c1C | 43.9% (inactive) |
| Cc1ccc(CCNC(=O)c2coc3nc4ccccc4nc23)cc1 | 27.6% (inactive) |
| Cc1cccc(NC(=O)NCCN2C(=O)C3C4C=CC(C4)C3C2=O)c1 (configuration not stated) | 0.7% (inactive) |
| CC1=C(C)SC(=C(C#N)c2nnc(N3CCOCC3)n2-c2ccccc2)S1 | 23.4% (inactive) |
| O=C1C(Cl)=C(NCCCN2CCOCC2)C(=O)N1CCc1ccccc1 | 1.4% (inactive) |
| C/C(=N\O)C1/C(=N/O)CC2C1C2(C)C (configuration not stated) | -4.3% (inactive) |
| CCOC(=O)c1ccc(NC(=O)c2cc(S(=O)(=O)N3CCOCC3)ccc2O)cc1 | 3.3% (inactive) |
| CCN(CC)S(=O)(=O)c1ccc(NC(=O)CSc2nnc(-c3ccc(F)cc3)o2)cc1 | -7.7% (inactive) |
| COc1ccc(-c2noc(CCC(=O)N3CCN(Cc4ccccc4)CC3)n2)cc1 | -6.2% (inactive) |
| COc1ccccc1C(=O)Oc1cc(N)n(S(=O)(=O)c2ccc(C)cc2)n1 | -1.2% (inactive) |
| COc1c(Cl)cc(Cl)cc1/C=N/n1cnnc1 | -1.3% (inactive) |
| CCOC(=O)C1=C(C)NC2=C(C(=O)CCC2)C1c1ccc(N(C)C)cc1 (configuration not stated) | 1.2% (inactive) |
| CCOC(=O)C1CCCN(C(=O)CCC(=O)Nc2ccc3nc(N4CCOCC4)cc(C)c3c2)C1 (configuration not stated) | 9.9% (inactive) |
| Cc1nc(NCc2ccco2)c2c3c(sc2n1)CCC3 | 56.1% (active) |
| CN(C)CCNc1ncnc2c1cnn2-c1ccc(Cl)cc1 | 19.4% (inactive) |
| Cc1[nH]c2ccccc2c1C(=O)CN1CCCCC1CCO (configuration not stated) | -11.2% (inactive) |
| Cc1nc2sc(C(c3ccccc3)N3CCC(O)CC3)c(O)n2n1 (configuration not stated) | 7.2% (inactive) |
| Cn1cc(C(=O)N2CCN(C(=O)c3ccco3)CC2)c2c3ccccc3n(C)c2c1=O | -1.4% (inactive) |

| Compound | cytotoxicity |
| --- | --- |
| CC1=C(C(N)=O)C(c2ccccn2)n2nc(-c3ccccc3Cl)nc2N1 (configuration not stated) | 13.8% (inactive) |
| NC1(N)OC(CN2C(=O)c3ccccc3C2=O)CS1 (configuration not stated) | -15% (inactive) |
| COc1cccc(C2=NOC(C(=O)NCc3ccccc3)C2)c1 (configuration not stated) | 61.7% (active) |
| O=C1CC(c2ccco2)CC(O)=C1C=Nc1cc(Cl)ccc1O (configuration not stated) | 55.5% (active) |
| CCc1nc(N2CCOCC2)c(C#N)c2c1CCCC2 | 7.3% (inactive) |
| CCOc1cccc(-c2nnc3sc(-c4ccco4)nn23)c1 | 21.5% (inactive) |
| Cc1cc(Nc2nc3c(c(=O)n(C)c(=O)n3C)n2C)n(-c2ccccc2)n1 | -9% (inactive) |
| CCN(CC)C(=O)CSc1nnc(-c2cccs2)n1Cc1ccco1 | 17.7% (inactive) |
| CCOc1ccc(CCNC(=O)Cn2c(-c3nonc3N)nc3ccccc32)cc1OCC | -22.9% (inactive) |
| CC(=O)Nc1ccc(S(=O)(=O)N2CCC(c3nc4ccccc4[nH]3)CC2)cc1 | 6.7% (inactive) |
| Cc1ccc2[nH]c3c(c2c1)CN(C(=O)CN1CCN(c2ccccc2)CC1)CC3 | 26.1% (inactive) |
| Cc1nc(C)c(-c2csc(NCc3ccco3)n2)s1 | -21.6% (inactive) |
| CC1CCC(C(=O)NC(C(=O)NCCN2CCC(C)CC2)C(C)C)CC1 (configuration not stated) | -16.7% (inactive) |
| CCC1CCCCN1C(=O)CSc1nnc(-c2ccc(Cl)cc2)o1 (configuration not stated) | 1.2% (inactive) |
| CN1CCN(CCCNC(=O)c2cc3c(-c4ccc(Cl)cc4)nn(C)c3s2)CC1 | 13.3% (inactive) |
| Nc1nc(-c2ccccc2)cc(N2CCCCC2)n1 | 50.6% (active) |
| COc1ccc(Cl)cc1N1CC(C(=O)Nc2nccs2)CC1=O (configuration not stated) | 2.4% (inactive) |
| COCCSc1nnc(NS(=O)(=O)Cc2ccccc2)s1 | -1.4% (inactive) |
| CCn1c(=O)cc(SCC(=O)NCc2ccco2)c2ccccc21 | 62.1% (active) |
| CCCSc1nc(C)c(CC(=O)OCC)c(=O)[nH]1 | 4% (inactive) |
| CNc1oc(-c2ccccc2Cl)nc1C#N | -3.8% (inactive) |
| COc1nc(Oc2ccc(C(=O)OCC(N)=O)cc2)nc(N(C)C)n1 | 3.8% (inactive) |
| CC(C)(C)c1ccccc1NC(=O)c1ccco1 | 15% (inactive) |
| Cn1c(Cn2c(=O)sc3ccccc32)nnc1SCC(=O)Nc1ccc(F)cc1 | -7.1% (inactive) |
| O=C(O)c1cc(S(=O)(=O)N2CCCCCC2)ccc1Cl | -1.3% (inactive) |
| C=CCOC(=O)c1[nH]c2c(c1C)C(=O)CC(c1cc(OC)c(OC)c(OC)c1)C2 (configuration not stated) | -23.8% (inactive) |

| Compound | cytotoxicity |
| --- | --- |
| COc1cccc(N2CCN(Cc3coc4c(Cl)cc(Cl)cc4c3=O)CC2)c1 | 61.8% (active) |
| O=C1CC(O)(C(F)F)Oc2ccc3ccccc3c21 (configuration not stated) | -12.2% (inactive) |
| O=C1CCC(=O)N1OCCOc1ccc2c(c1)CCC2 | -1.4% (inactive) |
| Cc1ccc(C(=O)Nc2cccc(C(=O)NCc3ccco3)c2)cc1 | 62.7% (active) |
| CC1CCN(S(=O)(=O)c2ccc3c(c2)c(=O)c(C(=O)NC2CCCC2)cn3C)CC1 | 77% (active) |
| COc1cccc(N2CCN(CC(=O)Nc3nnc(-c4ccccc4)s3)CC2)c1 | 21.2% (inactive) |
| CCc1c(O)nc(SCC(=O)Nc2ccc(OC)cc2)n(C2CCCCC2)c1=O | -8.3% (inactive) |
| FC(F)(F)c1cccnc1N1CCN(c2ncnc3nc[nH]c23)CC1 | -5.7% (inactive) |
| CC(=O)[C@@H]1[C@@H]2C(=O)N(Cc3ccccc3)C(=O)[C@@H]2C2c3ccccc3C=CN21 (some centres not stated) | 3.9% (inactive) |
| CCOC(=O)CNC(=O)CSc1nc2cccnc2n1C | -7.9% (inactive) |
| COc1ccccc1CN(Cc1ccco1)S(=O)(=O)c1ccc(-n2cnnn2)c(OC)c1 | 19.4% (inactive) |
| CCc1nc2ccccc2c(C(=O)OCC(=O)NCCCN2CCCC2=O)c1C | -4.2% (inactive) |
| CC(C)CNC(=O)c1c(N)n(/N=C/c2ccccn2)c2nc3ccccc3nc12 | 14.8% (inactive) |
| Cc1ccc(NC(=O)CSC2=C(C#N)C(c3ccco3)C3=C(CCCC3=O)N2)cc1 (configuration not stated) | 3.5% (inactive) |
| COC(=O)CSc1nnc(-c2ccc(OC)cc2OC)o1 | 3.4% (inactive) |
| COC(=O)Cc1cc(=O)n(-c2nc3ccccc3s2)[nH]1 | 74.2% (active) |
| Cc1cc(Nc2ccc3ccccc3c2)n2ncnc2n1 | -0.5% (inactive) |
| CCC(=O)N1c2ccccc2NC2=C(C(=O)CC(c3ccco3)C2)C1c1ccco1 (configuration not stated) | -3.7% (inactive) |
| Cc1nc(N)sc1-c1csc(Nc2ccccn2)n1 | -12.4% (inactive) |
| c1ccc(Nc2ccccc2Nc2ccccn2)nc1 | -35.9% (inactive) |
| CCCCc1ccc(NC(=O)COCC)cc1 | -12.8% (inactive) |
| Cc1cc(S(=O)(=O)N(Cc2ccc3c(c2)OCO3)CC2CCCO2)ccc1-n1cnnn1 (configuration not stated) | -7.2% (inactive) |
| COc1ccccc1NC(=O)C(O)C(O)C(=O)Nc1ccccc1OC (configuration not stated) | 6.7% (inactive) |
| Cc1ccccc1-n1nnnc1-c1ccccc1 | -2.5% (inactive) |

Reference: PubChem BioAssay AID430 (Sanford-Burnham Center for Chemical Genomics, 2006)
